A short description of test [1]: liver-stage malaria parasite load reduction – cell-based, known kinase inhibitor set, luminescence, hepatoma host viability (AID 624392).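 Note: infected cells incubated roughly two days before readout.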 As to conditions: Plasmodium liver stage in hepatoma cells, luciferase luminescence, concentration not given here; liver cell % of control: measured here: host liver cell viability; parasite % of control: stronger effect = lower value.
Test [2] can be described thus: altered dexamethasone sensitivity, NF-kB reporter, cell-based, luciferase, IL-1B stimulus (AID 624486).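 For percent of negative control (+Dex): 100% = mean signal of vehicle control wells on the plate.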 As to conditions: IL-1B + dexamethasone, luminescence; percent of negative control (+Dex): actives lie on both sides, concentration not given here; z-score: measured here: IL-1B alone, no Dex.
The target in test [3] is Cellular tumor antigen p53 (Homo sapiens) (UniProt P04637). As to the kind of experiment: GFP-p53 level modulators in HPV16+ cells – imaging, known kinase inhibitor set, EGFP/DsRed ratio (AID 1053116).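 Note: cells exposed to compounds for 24 h at 37 °C before reading.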 The settings on record: GFP-p53 stability, stronger effect = higher value; EGFP object count: measured here: GFP-p53 positive objects count.
Cellular tumor antigen p53 (Homo sapiens), sequence (P04637 whole entry, looked up): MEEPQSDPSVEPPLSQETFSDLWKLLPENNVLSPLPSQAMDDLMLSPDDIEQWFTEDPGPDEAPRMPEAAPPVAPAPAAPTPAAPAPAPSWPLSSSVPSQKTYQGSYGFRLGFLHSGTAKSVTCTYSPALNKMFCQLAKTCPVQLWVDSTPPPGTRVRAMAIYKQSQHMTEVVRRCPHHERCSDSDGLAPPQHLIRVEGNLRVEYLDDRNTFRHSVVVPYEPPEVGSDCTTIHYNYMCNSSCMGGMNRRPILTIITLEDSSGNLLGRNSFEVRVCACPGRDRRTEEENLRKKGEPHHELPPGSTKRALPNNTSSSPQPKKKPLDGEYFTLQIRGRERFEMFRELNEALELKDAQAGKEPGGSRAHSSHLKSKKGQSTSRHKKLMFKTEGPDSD
A short description of test [4]: inducers of IRF3 signaling, differentiated THP-1 – cell-based, PMA-stimulated THP-1, luminescence (AID 1053176). The settings on record: PMA-differentiated THP-1, IRF3 reporter luminescence; stronger effect = higher value.

Where “and” joins values, the source holds several entries; their conditions need not be identical. Equal values may be shown once. Calls of active or inactive are those of the source. The rule behind the calls is not given here.

Consider `CS(=O)(=O)CCCn1c(=O)c(Oc2ccc(F)cc2F)cc2cnc(NC3CCOCC3)nc21`, for which, in test [1], the liver cell % of control worked out at 98.7% and the parasite % of control was 51.4% (inactive). In test [2], the percent of negative control (+Dex) is 101% (inactive) and the z-score came out at 0.05. For the same molecule, in test [3], the EGFP object count stood at 1 and the EGFP/DsRed ratio is 0.0135 (inactive). Moreover, in test [4], the fraction signal is -0.009 (inactive).

`Cn1c(=O)c(Oc2ccc(F)cc2F)cc2cnc(NCCS(C)(=O)=O)nc21`: in test [1], the liver cell % of control was 117% and the parasite % of control is 60.7% (inactive). In test [2], the percent of negative control (+Dex) is 101% (inactive) and the z-score was determined as 0.95. For the same molecule, in test [3], the EGFP object count turned out to be 1 and the EGFP/DsRed ratio is 0.00515 (inactive). In test [4], the fraction signal was 0.0015 (inactive).

Regarding `CC(C)c1[nH]nc2c1N=C(c1ccccc1Cl)c1cc([N+](=O)[O-])ccc1N2`, in test [1], the liver cell % of control was 105% and the parasite % of control was 61.2% (inactive). Besides, in test [2], the percent of negative control (+Dex) is 108% (inactive) and the z-score turned out to be 0.05. In test [3], the EGFP object count worked out at 50.5 and the EGFP/DsRed ratio is 1.11 (active). Besides, the fraction signal in test [4] is -0.0115 (inactive).

In the case of `Cn1cc(C2=C(c3cccc(NCC(O)CO)c3)C(=O)NC2=O)c2cc(Cl)ccc21` (stereo unspecified), in test [1], the liver cell % of control worked out at 134% and the parasite % of control was 44.5% (inactive). Also, in test [2], the percent of negative control (+Dex) is 140% (active) and the z-score is -1.56. Also, in test [3], the EGFP object count worked out at 15 and the EGFP/DsRed ratio is 0.196 (inactive). The fraction signal in test [4] was -0.0005 (inactive).

Regarding `Cn1c(=O)c(Cc2ccc(F)cc2F)cc2cnc(NC3CCOCC3)nc21`, in test [1], the liver cell % of control worked out at 103% and the parasite % of control was 54.9% (inactive). For the same molecule, in test [2], the percent of negative control (+Dex) was 98.5% (inactive) and the z-score was determined as 0.48. In test [3], the EGFP object count worked out at 3 and the EGFP/DsRed ratio is 0.139 (inactive). In test [4], the fraction signal was -0.0055 (inactive).

With `O=C1NC(=NCc2c(Cl)cccc2Cl)SC1=Cc1ccc2ncccc2c1`, in test [1], the liver cell % of control worked out at 106% and the parasite % of control was 51.5% (inactive). Besides, in test [2], the percent of negative control (+Dex) is 101% (inactive) and the z-score was 0.16. In test [3], the EGFP object count turned out to be 2.5 and the EGFP/DsRed ratio is 0.0754 (inactive). In addition, the fraction signal in test [4] is -0.009 (inactive).

On to `Cc1ccc(C)c(C2=C(c3cn(C)c4ccccc34)C(=O)NC2=O)c1`, for which, in test [1], the liver cell % of control was found to be 166% and the parasite % of control was 33% (inactive). Further, in test [2], the percent of negative control (+Dex) is 102% (inactive) and the z-score is -1.65. In addition, in test [3], the EGFP object count turned out to be 33.5 and the EGFP/DsRed ratio is 0.361 (inactive). Moreover, the fraction signal in test [4] is 0.0035 (inactive).

With `Cn1cc(C2=C(c3ccccc3[N+](=O)[O-])C(=O)NC2=O)c2ccccc21`, in test [1], the liver cell % of control was 80.1% and the parasite % of control is 121% (inactive). Moreover, in test [2], the percent of negative control (+Dex) is 147% (active) and the z-score was -1.21. Moreover, in test [3], the EGFP object count amounted to 19 and the EGFP/DsRed ratio is 0.315 (inactive). Further, the fraction signal in test [4] is 0.0035 (inactive).

Turning to `O=C1NC(O)C(c2c[nH]c3ccccc23)=C1c1c[nH]c2ccccc12` (stereo unspecified), in test [1], the liver cell % of control is 141% and the parasite % of control is 47.1% (inactive). Besides, in test [2], the percent of negative control (+Dex) was 93% (inactive) and the z-score was 0.455. Besides, in test [3], the EGFP object count is 4 and the EGFP/DsRed ratio is 0.15 (inactive). Besides, the fraction signal in test [4] is 0.001 (inactive).

For `Cn1cc(C2=C(c3c4n(c5ccccc35)CCNC4)C(=O)NC2=O)c2ccccc21`, in test [1], the liver cell % of control was 79.3% and the parasite % of control was 40.6% (inactive). In test [2], the percent of negative control (+Dex) was 97.5% (inactive) and the z-score was -0.32. Further, in test [3], the EGFP object count is 25 and the EGFP/DsRed ratio was 0.0526 (inactive). In test [4], the fraction signal is -0.007 (inactive).

Turning to `Fc1ccc(-c2c(-c3ccncc3)[nH]c3nccnc23)cc1`, in test [1], the liver cell % of control was 183% and the parasite % of control is 30.2% (inactive). In test [2], the percent of negative control (+Dex) is 110% (inactive) and the z-score is -0.915. Besides, in test [3], the EGFP object count was 4 and the EGFP/DsRed ratio is 0.101 (inactive). Besides, in test [4], the fraction signal is -0.02 (inactive).

As to `O=C1NC(=NC(CO)Cc2ccccc2)SC1=Cc1ccc2ncccc2c1` (stereo unspecified), in test [1], the liver cell % of control was 107% and 106%; the parasite % of control was 258% (inactive) and 60% (inactive). In addition, in test [2], the percent of negative control (+Dex) is 91.5% (inactive) and 102% (inactive); the z-score was -0.515 and 0.03. For the same molecule, in test [3], the EGFP object count is 6.5 and 4; the EGFP/DsRed ratio is 0.117 (inactive) and 0.195 (inactive). Besides, the fraction signal in test [4] is -0.0075 (inactive) and -0.0115 (inactive).

In the case of `O=c1c(Oc2ccc(F)cc2F)cc2cnc(NC3CCOCC3)nc2n1C1CC1`, in test [1], the liver cell % of control stood at 113% and the parasite % of control was 52.9% (inactive). Also, in test [2], the percent of negative control (+Dex) was 92.5% (inactive) and the z-score is -0.435. Besides, in test [3], the EGFP object count stood at 4 and the EGFP/DsRed ratio is 0.269 (inactive). Further, the fraction signal in test [4] was -0.0095 (inactive).

For `Cn1cc(C2=C(c3ccc4ccccc4c3)C(=O)NC2=O)c2ccccc21`, in test [1], the liver cell % of control was 105% and the parasite % of control is 53.6% (inactive). Besides, in test [2], the percent of negative control (+Dex) was 94% (inactive) and the z-score is -0.025. In test [3], the EGFP object count was found to be 3 and the EGFP/DsRed ratio was 0.0576 (inactive). Besides, the fraction signal in test [4] is -0.001 (inactive).

For the molecule `Cn1cc(C2=C(c3cn(-c4ccccc4)c4ccccc34)C(=O)NC2=O)c2ccccc21`, in test [1], the liver cell % of control came to 108% and the parasite % of control is 63.3% (inactive). In test [2], the percent of negative control (+Dex) is 99% (inactive) and the z-score was determined as 0.65. For the same molecule, in test [3], the EGFP object count was 3 and the EGFP/DsRed ratio was 0.0255 (inactive). For the same molecule, in test [4], the fraction signal was 0.01 (inactive).

Turning to `O=C1OC(=O)C(c2c[nH]c3ccccc23)=C1c1c[nH]c2ccccc12`, in test [1], the liver cell % of control came to 99.6% and the parasite % of control is 48.8% (inactive). Further, in test [2], the percent of negative control (+Dex) was 95% (inactive) and the z-score is 1. In addition, in test [3], the EGFP object count was determined as 3.5 and the EGFP/DsRed ratio was 0.0625 (inactive). Also, the fraction signal in test [4] was -0.018 (inactive).

Take `Nc1c(C(=O)c2cccc(C#CCN3CCCCC3)c2)cnn1-c1ccc(F)cc1`: in test [1], the liver cell % of control was 91.6% and the parasite % of control was 50.5% (inactive). For the same molecule, in test [2], the percent of negative control (+Dex) is 101% (inactive) and the z-score came to 0.935. Moreover, in test [3], the EGFP object count came to 1.5 and the EGFP/DsRed ratio was 0.0667 (inactive). The fraction signal in test [4] was 0.0075 (inactive).

With `Cn1cc(C2=C(c3cccc(Cl)c3)C(=O)NC2=O)c2ccccc21`, in test [1], the liver cell % of control was 109% and the parasite % of control was 69.6% (inactive). Besides, in test [2], the percent of negative control (+Dex) is 106% (inactive) and the z-score was 0.59. Moreover, in test [3], the EGFP object count came out at 5 and the EGFP/DsRed ratio is 0.137 (inactive). The fraction signal in test [4] was 0.0035 (inactive).
